Drawing on PubChem BioAssay, this text covers inhibition and activity for 25 molecules.

Experiment [1] concerns the target PEG-3 (UniProt Q6IN02). Put plainly: inhibition of PEG-3 promoter-driven reporter – cell-based, HeLa, luciferase, CREF/GAPDH counter-screen panel, dose response (AID 624167). The settings on record: CREF/GAPDH counter-screens; HeLa PEG-Prom luciferase reporter, overnight, run 1, dose range 1, at 100 µM (top of the series) unless noted. For orientation: A counterscreen serves to expose hits that act by an unwanted route or on another target.

Experiment [2] concerns the target PEG-3 (UniProt Q6IN02). The description is as above. The following applies: CREF/GAPDH counter-screens; HeLa PEG-Prom luciferase reporter, overnight, run 2, dose range 1, at 100 µM (top of the series) unless noted.
Experiment [3] concerns Rat fibroblasts (CREF). The experiment is described as above. The settings on record: CREF/GAPDH counter-screens; run 1, dose range 1, at 100 µM (top of the series).
In experiment [4] the test system is Rat fibroblasts (CREF). Described as above. The settings on record: CREF/GAPDH counter-screens; run 2, dose range 1, at 100 µM (top of the series).
In experiment [5] the target is Tumor necrosis factor receptor superfamily member 10B (Homo sapiens) (UniProt O14763). Put plainly: viability loss of caspase-8 NB7 cells with TRAIL – with/without TRAIL, luminescence panel, confirmation (AID 651596). The settings on record: NB7 neuroblastoma + caspase-8, TRAIL sensitization, NB7 Caspase-8, with TRAIL, mean of runs, at 10 µM, stronger effect = higher value.
Experiment in experiment [6]: as above
The following applies: NB7 neuroblastoma + caspase-8, without TRAIL, NB7 Caspase-8, without TRAIL, mean of runs, at 10 µM.

Experiment [7] can be described thus: NFkB reporter suppression in cystic fibrosis bronchial cells – cell-based, uHTS hits, panel, cytotoxicity readout, dose response (AID 624344). The following applies: CF bronchial epithelial cells, PAF-induced NFkB reporter inhibition, with PAF, run 1; at 79 µM (top of the series) unless noted.
Experiment in experiment [8]: as above
The settings on record: CF bronchial epithelial cells, PAF-induced NFkB reporter inhibition, with PAF, run 2; at 79 µM (top of the series) unless noted.

One may read the inhibition as the relative decrease from the control value, in per cent.

Sequence of PEG-3 (Q6IN02 whole entry, looked up): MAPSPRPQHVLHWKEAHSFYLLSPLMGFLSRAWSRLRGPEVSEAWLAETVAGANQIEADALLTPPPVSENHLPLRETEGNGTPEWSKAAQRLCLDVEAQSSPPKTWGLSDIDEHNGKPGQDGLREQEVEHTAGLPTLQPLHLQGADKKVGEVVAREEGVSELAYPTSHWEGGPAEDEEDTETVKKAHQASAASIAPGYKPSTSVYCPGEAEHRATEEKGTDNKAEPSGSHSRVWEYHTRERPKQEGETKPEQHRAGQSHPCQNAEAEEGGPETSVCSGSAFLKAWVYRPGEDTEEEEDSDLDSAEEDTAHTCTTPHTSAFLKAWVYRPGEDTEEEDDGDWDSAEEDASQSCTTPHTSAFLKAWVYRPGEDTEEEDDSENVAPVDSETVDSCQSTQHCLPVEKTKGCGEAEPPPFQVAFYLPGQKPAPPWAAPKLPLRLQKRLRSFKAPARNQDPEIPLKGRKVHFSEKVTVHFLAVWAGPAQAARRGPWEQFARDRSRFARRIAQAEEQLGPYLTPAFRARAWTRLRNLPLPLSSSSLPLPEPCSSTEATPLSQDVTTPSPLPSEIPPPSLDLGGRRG
Sequence of Tumor necrosis factor receptor superfamily member 10B (Homo sapiens) (O14763 whole entry, looked up): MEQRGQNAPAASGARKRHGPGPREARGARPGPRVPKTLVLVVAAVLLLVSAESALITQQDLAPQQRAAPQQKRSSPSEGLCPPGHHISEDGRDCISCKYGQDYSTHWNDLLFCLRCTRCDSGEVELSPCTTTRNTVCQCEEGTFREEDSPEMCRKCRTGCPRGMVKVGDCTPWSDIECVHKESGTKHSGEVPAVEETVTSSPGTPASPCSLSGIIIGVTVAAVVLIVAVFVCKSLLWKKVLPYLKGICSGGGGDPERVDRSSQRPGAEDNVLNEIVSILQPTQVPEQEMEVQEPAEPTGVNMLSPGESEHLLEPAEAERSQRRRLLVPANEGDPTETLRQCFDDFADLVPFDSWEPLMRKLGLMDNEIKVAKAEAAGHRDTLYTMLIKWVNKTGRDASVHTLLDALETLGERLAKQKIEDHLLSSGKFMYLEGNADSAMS

For `C(=N\Nc1nc2ccccc2[nH]1)/c1ccccn1`, the inhibition in experiment [1] was found to be 93.6%; in experiment [2], 101%; in experiment [3], 93.7%; in experiment [4], 96.8%. Moreover, the activity in experiment [5] was 92%; in experiment [6] it was 95.6%.
Take `COCCn1c(C)cc(C(=O)CSc2nnc(C)s2)c1C`: the inhibition in experiment [1] turned out to be 96.1%; in experiment [2] it was 94.9%; in experiment [3], 90.8%; in experiment [4] it was 90.7%. The values for the activity in experiment [5] and in experiment [6] were 53.5% and 49%, respectively.
Take `CC(=O)CSc1ccc(-c2nc3cc(C)c(C)cc3[nH]2)cn1`: the inhibition in experiment [1] was 102%; in experiment [2], 101%; in experiment [3] it was 95.4%; in experiment [4], 95.4%. For the same molecule, the results for the activity in experiment [5] and in experiment [6] were 89.6% and 88.5%, respectively.
For `OCC1OC(n2ccc3c(NO)ncnc32)C(O)C1O` (configuration not stated), the inhibition in experiment [1] is 99.4%; in experiment [2], 101%; in experiment [3] it was 95.4%; in experiment [4], 94.6%. The figures for the activity in experiment [5] and in experiment [6] were 98.8% and 99.1%, respectively.
For the molecule `CCOc1ccc(NC(=O)c2ccccn2)cc1`, the inhibition in experiment [1] is 88.8%; in experiment [2] it was 91.5%; in experiment [3] it was 97.1%; in experiment [4] it was 95.5%. For the same molecule, the figures for the activity in experiment [5] and in experiment [6] were 92.4% and 89.9%, respectively.
Regarding `O=C1c2cccc3cc([N+](=O)[O-])cc(c23)C(=O)N1CCN1CCCC1`, the inhibition was 102% in experiment [1], 99.1% in experiment [2], 80.3% in experiment [3] and 83% in experiment [4]. In addition, the activity turned out to be 41.1% in experiment [5] and 67.3% in experiment [6].
Take `COc1ccc(C(C(=O)NCC2CCCO2)N(Cc2cccs2)C(=O)c2snc(C(N)=O)c2N)cc1` (configuration not stated): the inhibition was 47.8% in experiment [1], 28.4% in experiment [2], 109% in experiment [7] and 101% in experiment [8].
`CCC1=C(CC2NCCc3ccccc32)CC2c3cc(OC)c(OC)cc3CCN2C1` (configuration not stated): the inhibition in experiment [1] stood at 97.6%; in experiment [2], 99%; in experiment [7], 115%; in experiment [8], 105%.
For `Cc1ccc2sc(N(CCCN(C)C)C(=O)c3ccc(S(=O)(=O)N4CCc5ccccc5C4)cc3)nc2c1C`, the inhibition in experiment [1] was determined as 82.2%; in experiment [2] it was 74.5%. The activity amounted to 75% in experiment [5] and 87% in experiment [6].
As for `Cc1ccc(C(=O)NCCc2cccs2)cc1`, the values for the inhibition in experiment [1] and in experiment [2] were 92.3% and 49.8%, respectively. The activity in experiment [5] came out at 76.6%; in experiment [6] it was 75.8%.
On to `CC(C)(C)C(=O)Nc1ccc(NC(=O)c2ccco2)nc1`, for which the inhibition was found to be 102% in experiment [1], 101% in experiment [2], 100% in experiment [3] and 100% in experiment [4]. Moreover, the activity stood at 98.7% in experiment [5] and 98.5% in experiment [6].
Regarding `C=C1CC(COc2ccc3c(C)c(Cl)c(=O)oc3c2)(c2ccccc2)OC1=O` (configuration not stated), the inhibition in experiment [1] amounted to 99.6%; in experiment [2], 101%; in experiment [3] it was 98.2%; in experiment [4] it was 98%. Also, the results for the activity in experiment [5] and in experiment [6] were 97.8% and 99%, respectively.
As for `O=c1c2ccccc2oc2cc(C#CC3(O)CCCCC3)ccc12`, the inhibition in experiment [1] and in experiment [2] was 102% throughout. For the same molecule, the activity in experiment [5] came out at 87.3%; in experiment [6] it was 85.3%.
Regarding `COC(=O)c1c(NC(=O)c2ccc([N+](=O)[O-])o2)sc2c1CCN(C(C)C)C2`, the figures for the inhibition in experiment [1] and in experiment [2] were 95% and 99.1%, respectively. In addition, the activity in experiment [5] was found to be 46.9%; in experiment [6] it was 88.7%.
Consider `Cc1cnc(NC(=O)C2CC(=O)N(c3cccc(Cl)c3)C2)s1` (configuration not stated), for which the inhibition in experiment [1] is 97.7%; in experiment [2] it was 87.8%; in experiment [7], 94.9%; in experiment [8] it was 116%.
On to `C=C1CC2(OC1=O)c1ccccc1CCc1ccccc12`, for which the inhibition in experiment [1] came to 102%; in experiment [2], 101%; in experiment [3], 95.7%; in experiment [4] it was 97.7%. For the same molecule, the values for the activity in experiment [5] and in experiment [6] were 97.2% and 99.3%, respectively.
Consider `FC(F)Sc1ccc(NC(=S)NC(c2ccccc2)c2ccccc2)cc1`, for which the inhibition is 99.8% in experiment [1], 96.5% in experiment [2], 116% in experiment [7] and 103% in experiment [8].
As for `O=C(CCl)Nc1cccc(-c2cnc3ccccc3n2)c1`, the inhibition in experiment [1] was determined as 101%; in experiment [2] it was 98.6%. Further, the activity in experiment [5] came to 99.3%; in experiment [6] it was 99.2%.
As to `Cc1cc(C(=O)COC(=O)c2ccccc2Br)c(C)n1CC1CCCO1` (configuration not stated), the inhibition turned out to be 95.8% in experiment [1] and 85.4% in experiment [2]. Moreover, the activity in experiment [5] was 68.1%; in experiment [6], 74.3%.
Take `O=S(=O)(Nc1cccc2cccnc12)c1ccccc1`: the inhibition in experiment [1] came out at 81.7%; in experiment [2] it was 97.7%; in experiment [7] it was 102%; in experiment [8], 109%.
Taken in the same sequence, the figures for `CN(C)c1ccc(C(C(=O)NCc2ccccc2)N(Cc2ccco2)C(=O)c2snc(C(N)=O)c2N)cc1` (configuration not stated) were 21.1%, 29.3%, 109% and 104%.
For the molecule `CCCn1c(C)cc(C(=O)CN2C(=O)c3ccccc3S2(=O)=O)c1C`, the inhibition in experiment [1] is 97.5%; in experiment [2] it was 98.9%; in experiment [3], 91.2%; in experiment [4], 92.1%. Also, the values for the activity in experiment [5] and in experiment [6] were 60.1% and 62.3%, respectively.
For the molecule `CCc1nccn1C(=O)c1cnn2c(C(F)F)cc(-c3ccc(C)cc3)nc12`, the inhibition in experiment [1] was found to be 99.1%; in experiment [2], 102%; in experiment [7], 102%; in experiment [8], 115%.
As for `NC(=O)c1nsc(C(=O)N(c2ccccc2F)C(C(=O)NCc2ccc(F)cc2)c2ccc(O)cc2)c1N` (configuration not stated), the inhibition is 101% in experiment [1], 99.2% in experiment [2], 106% in experiment [7] and 98.8% in experiment [8].
As to `COc1ccc(Nc2nc(-c3ccccc3)nc3ccccc23)cc1S(=O)(=O)N1CCOCC1`, the inhibition in experiment [1] worked out at 61.7%; in experiment [2] it was 59.1%; in experiment [7] it was 97.7%; in experiment [8], 106%. Also, the values for the activity in experiment [5] and in experiment [6] were 33% and 25.6%, respectively.
